17 compounds from PubChem BioAssay AID652040 (Broad Institute, 2013) can be followed below.

The structures appear in SMILES notation. Potency and affinity values are given separately. Calls of active or inactive are those of the source.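 Rule for the calls: active = falling luciferase signal whose fitted half-maximal concentration is at most twice the top tested dose; inconclusive = flat inhibition between 30 and 70% or a poor curve fit; inactive = the rest.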

A short description of the assay: off-target signal loss in HeLa-CEM21 co-culture – HeLa F-luc CTL cells, cherry-picked, counter-screen for HIV-1 Env fusion inhibitor project, dose response (AID 652040).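 Note: more negative values mean stronger loss of luciferase signal.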 The conditions noted are these: HeLa-F-luc CTL cells with CEM21, firefly luciferase counterscreen; series mostly up to 35 µM. For orientation: The purpose of a counterscreen is to sort out artefacts and off-target activity.
For the compound `COc1ccc(S(=O)(=O)NNC(=O)C2Cc3c(ccc4ccccc34)O2)cc1` (configuration not stated), the call was inactive.

In the case of `O=C(Nc1ccc(N2CCN(C(=O)c3ccc(Cl)cc3)CC2)cc1)c1ccc2c(c1)OCCO2`, the compound was called inactive.

In the case of `CC1CCC(C(C)C)C(OC(=O)Cn2c(-c3ccccc3)[n+](C)c3ccccc32)C1` (configuration not stated), the result was inactive.

For `CC1(C)N=C(N)N=C(N)N1CCCCc1ccccc1`, the result was inactive.

As for `CCCCn1c(CN(C)Cc2ccccc2)nc2c1c(=O)n(C)c(=O)n2C`, the call was inactive.

`Cn1c(CN2CCCCC2)nc2cc(NC(=O)c3ccc(Cl)cc3)ccc21`: the compound was classed as inactive.

With `COc1ccc(Nc2ncc(C(=O)N3CCN(c4ccc(F)cc4)CC3)c3ccccc23)cc1`, the outcome was inactive.

For the compound `CC(=O)C1=C(C)NC(=S)NC1c1ccccc1` (configuration not stated), the outcome was inactive.

With `CCN(CCn1cccn1)C(=O)CC1C(=O)NCCN1CCc1ccccc1` (configuration not stated), the outcome was inactive.

For the compound `CCN1C(=O)[C@H]2[C@@H](c3ccc(C(F)(F)F)cc3)N[C@]3(CCCN(Cc4ccccc4)C3=O)[C@H]2C1=O`, the call was inactive.

For the compound `CC(C)CNS(=O)(=O)c1ccc(CCC(=O)N2CCN(Cc3ccc4c(c3)OCO4)CC2)cc1`, the call was inactive.

Regarding `Cc1oc(-c2ccc(Cl)cc2)nc1CN1CCCC(C(=O)NCc2cccnc2)C1` (configuration not stated), the outcome was inactive.

Regarding `COc1ccc2c(c1)[nH]c1c(N3CCN(Cc4ccc5c(c4)OCO5)CC3)ncnc12`, the outcome was inactive.

For `CCCc1cc(=O)n2[nH]cc(-c3ccc(Cl)cc3)c2n1`, the call was inactive.

As for `O=C(CNC(=O)c1cccc(-n2cccc2)c1)Nc1ccccc1Br`, the call was inactive.

`NC(=S)c1ccc(OCCCc2ccccc2)cc1`: the result was inactive.

For `COC(=O)c1ccc(NC(=O)c2ccc(CN3CCOCC3)cc2)cc1`, the call was inactive.
